We go through nine compounds from PubChem BioAssay.

The structures appear in SMILES notation. The source made the active and inactive calls. Unless noted, no rule for the calls is given here.

A short description of test [1]: resazurin metabolic signal in HepG2 cells – cell-based, resazurin fluorescence, 24 h, PK04 Diversity Set, profiling panel (AID 1172). The settings on record: HepG2 viability, higher = more signal.
Test [2] can be described thus: budding yeast growth changes without added modifier – OD600, strain BY4716, 24 h, basal condition, primary screen (AID 1173). The following applies: S. cerevisiae BY4716 growth, OD600, 24 h; higher = more signal, called active from +8 up or from −8 down.
Test [3] can be described thus: viability profiling in MM1S myeloma cells – cell-based, resazurin fluorescence, basal, 24 h, PK04 Diversity Set, profiling panel (AID 1174).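 Also: MM1S multiple myeloma cell line.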 The following applies: higher = more signal, called active from +8 up or from −8 down.
Test [4] addresses Dihydroorotate dehydrogenase (quinone), mitochondrial (Plasmodium falciparum (isolate 3D7)) (UniProt Q08210). The test is described as follows: inhibition of P. falciparum DHODH – biochemical, C-terminal His tag, absorbance 600 nm, primary screen (AID 1175).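 Also: recombinant parasite enzyme with a five histidine tag at its C terminus.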 The settings on record: PfDHODH enzyme, DCIP absorbance 600 nm; higher = more signal, called active from +8 up or from −8 down.

Test [5] is described as follows: inhibition of PAO1 biofilm formation – strain PAO1, LB-PBS medium, absorbance 600 nm, primary screen (AID 1176). The following applies: P. aeruginosa PAO1 growth/biofilm, A600, 12 h; higher = more signal.
Test [6] in a line: growth modulation of vineyard yeast isolate – strain RM11-1a, OD600, basal, 24 h, primary screen (AID 1177).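 Also: cultures grown under basal conditions with no added stressor.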 The following applies: S. cerevisiae RM11-1a growth, OD600, 24 h; higher = more signal, called active from +8 up or from −8 down.
Test [7] in a line: growth of efflux-deficient E. coli DRC39 – strain DRC39, OD650, 24 h, E. coli filamentation inducers, primary screen (AID 1178).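 Also: growth measured as culture turbidity by optical density at 650 nm.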 The settings on record: E. coli DRC39 acrAB, higher = more signal, called active from +8 up or from −8 down.
The nature of test [8]: growth of efflux-deficient E. coli DRC39 – strain DRC39, OD650, 48 h, E. coli filamentation inducers, primary screen (AID 1179).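 Also: screen aims at cell division blockers that make cells filament.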 The following applies: E. coli DRC39 delta-acrAB growth, higher = more signal, called active from +8 up or from −8 down.
Test [9] is described as follows: viability profiling in RPMI8226 myeloma cells – cell-based, resazurin fluorescence, basal, 24 h, PK04 Diversity Set, profiling panel (AID 1180).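 Also: RPMI8826 multiple myeloma cell line at 5000 cells per well.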 The following applies: higher = more signal.
The target in test [10] is E3 ubiquitin-protein ligase XIAP (Homo sapiens) (UniProt P98170). The test can be described thus: small molecules binding XIAP protein – biophysical, small-molecule microarray, fluorescence 635 nm, primary screen (AID 1181).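 Also: score merges 667 nm emission and signal to noise over triplicate slides.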 The following applies: higher = more signal.
E3 ubiquitin-protein ligase XIAP (Homo sapiens), sequence (P98170 whole entry, looked up, the tested form may be a part): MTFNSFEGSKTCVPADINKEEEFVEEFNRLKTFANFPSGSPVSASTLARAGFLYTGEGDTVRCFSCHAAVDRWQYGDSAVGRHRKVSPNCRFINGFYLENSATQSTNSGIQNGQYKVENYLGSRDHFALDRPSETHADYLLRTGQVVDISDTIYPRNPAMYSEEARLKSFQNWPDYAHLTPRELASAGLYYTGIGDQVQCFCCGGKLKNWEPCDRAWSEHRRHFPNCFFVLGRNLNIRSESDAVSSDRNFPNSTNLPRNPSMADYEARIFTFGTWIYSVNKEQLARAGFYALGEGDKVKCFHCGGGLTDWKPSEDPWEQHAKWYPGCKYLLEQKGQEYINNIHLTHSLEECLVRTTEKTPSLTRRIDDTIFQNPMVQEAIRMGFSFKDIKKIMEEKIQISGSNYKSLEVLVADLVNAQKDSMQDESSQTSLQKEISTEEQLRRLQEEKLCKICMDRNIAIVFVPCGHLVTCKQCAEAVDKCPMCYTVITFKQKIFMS
The subject of test [11] is XIP peptide (Xip251-270) binding. The test can be described thus: XIP fragment 251-270 binding compounds – biochemical, small-molecule microarray, fluorescence 635/667 nm, 0.1 µg/mL protein, primary screen (AID 1182). The following applies: fluorescent protein binding, 635 nm, higher = more signal, called active from +8 up or from −8 down.
Test [12] relates to XIP peptide (Xip251-270). The test is described as follows: compounds binding XIP fragment 251-270 – biochemical, small-molecule microarray, fluorescence 635/667 nm, 0.5 µg/mL protein, primary screen (AID 1183). The following applies: fluorescence 635 nm, higher = more signal.
Test [13] can be described thus: blood-stage malaria parasite viability loss – strain 3D7, DAPI fluorescence, 100 nL, primary screen (AID 1184).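 Also: parasites grown inside human red blood cells in medium with human serum.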 The following applies: P. falciparum 3D7 growth, 3 d, higher = more signal.
Test [14] concerns the target Homeobox protein Hox-A13 (Mus musculus) (UniProt Q62424). The test is described as follows: disruptors of Hoxa13 oligonucleotide interaction – biochemical, fluorescence polarization, labeled oligonucleotide, primary screen (AID 1185). The following applies: Hoxa13:DNA binding, 15 min, higher = more signal, called active from +8 up or from −8 down.
The nature of test [15]: blockers of DNA damage checkpoint Chk1 activation – imaging, HeLa, hydroxyurea, phospho-Chk1 antibody, percent positive cells, primary screen (AID 1186). The settings on record: hydroxyurea-induced phospho-Chk1 immunofluorescence imaging, higher = more signal.
The nature of test [16]: blockers of DNA damage checkpoint Chk1 activation – imaging, HeLa, hydroxyurea, phospho-Chk1 nuclear intensity, primary screen (AID 1187). The settings on record: hydroxyurea-induced phospho-Chk1 immunofluorescence imaging, higher = more signal.

Dihydroorotate dehydrogenase (quinone), mitochondrial (Plasmodium falciparum (isolate 3D7)), sequence (Q08210 whole entry, looked up): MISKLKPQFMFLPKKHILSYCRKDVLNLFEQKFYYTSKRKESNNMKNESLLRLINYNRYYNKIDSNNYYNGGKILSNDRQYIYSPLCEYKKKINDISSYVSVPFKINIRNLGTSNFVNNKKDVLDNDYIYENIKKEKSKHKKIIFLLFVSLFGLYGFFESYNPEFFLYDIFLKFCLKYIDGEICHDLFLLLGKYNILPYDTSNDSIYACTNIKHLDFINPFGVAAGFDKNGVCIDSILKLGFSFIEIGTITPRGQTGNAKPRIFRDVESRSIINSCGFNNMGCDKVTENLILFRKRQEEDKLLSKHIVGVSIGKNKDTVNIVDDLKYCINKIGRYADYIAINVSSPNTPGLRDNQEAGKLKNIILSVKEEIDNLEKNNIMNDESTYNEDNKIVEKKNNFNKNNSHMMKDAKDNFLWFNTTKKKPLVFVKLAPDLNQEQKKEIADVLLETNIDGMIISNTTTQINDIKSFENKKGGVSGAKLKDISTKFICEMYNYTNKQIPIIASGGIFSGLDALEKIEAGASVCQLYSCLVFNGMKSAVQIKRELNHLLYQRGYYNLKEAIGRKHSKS
Homeobox protein Hox-A13 (Mus musculus), sequence (Q62424 whole entry, looked up): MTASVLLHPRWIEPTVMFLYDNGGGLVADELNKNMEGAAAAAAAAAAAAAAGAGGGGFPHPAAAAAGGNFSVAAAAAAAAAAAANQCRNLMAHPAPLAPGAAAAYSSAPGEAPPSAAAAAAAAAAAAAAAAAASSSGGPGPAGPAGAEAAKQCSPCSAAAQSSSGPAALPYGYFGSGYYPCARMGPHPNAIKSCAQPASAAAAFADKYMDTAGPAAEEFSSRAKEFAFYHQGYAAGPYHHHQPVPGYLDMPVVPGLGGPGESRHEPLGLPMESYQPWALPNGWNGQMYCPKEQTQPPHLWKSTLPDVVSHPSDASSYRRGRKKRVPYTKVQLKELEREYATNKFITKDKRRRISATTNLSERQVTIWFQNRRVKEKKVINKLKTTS

Regarding `CC(C)C[C@@H]1NC(=O)[C@@H]2C[C@H](C(=O)NCCCCCCN)[C@H](c3cccc(OCCO)c3)N2C1=O`, the z-score in test [1] is -0.821; in test [2], -0.568 (inactive); in [3], 0.542 (inactive); in [5], 0.379 (inactive); in [6] it was 0.473 (inactive); in test [7] it was -0.0795 (inactive). The z-score is -0.74 (inactive) in test [8]; -0.0399 in test [9]; -0.969 in test [13]; -3.79 (inactive) in test [14]; -0.349 (inactive) in test [15]; -0.207 (inactive) in test [16]. Further, the composite z-score in test [4] is 1.05 (inactive); in test [10], 0.0264; in test [11], 1.6 (inactive); in test [12], 0.891.
With `CCOC(=O)C[C@H]1[C@H](OC(=O)c2ccc(-c3ccccc3)cc2)[C@@H](NC(=O)CC(C)C)c2cc(OCCCO)ccc2N1C(=O)c1ccc2ccccc2n1`, the z-score was 1 in test [1]; -0.677 (inactive) in test [2]; 0.722 (inactive) in test [3]; -0.382 (inactive) in test [5]; -0.248 (inactive) in [6]; 0.102 (inactive) in test [7]. The z-score in test [8] was 0.327 (inactive); in test [9], 0.517; in [13], -0.459; in [14] it was -2.19 (inactive); in [15], 0.319 (inactive); in [16], 0.571 (inactive). Also, the composite z-score in test [4] is -1.31 (inactive); in test [10], -0.134; in test [11] it was -0.349 (inactive); in test [12] it was 0.381.
For the compound `COc1ccccc1CN1C(=O)c2ccccc2[C@](Cc2ccccc2I)(C(=O)O)[C@@H]1c1ccc(CO)cc1`, the z-score in test [1] is -0.569; in test [2], -1.49 (inactive); in test [3] it was -0.0504 (inactive); in test [5], 0.416 (inactive); in [6], 0.0183 (inactive); in test [7] it was 0.706 (inactive). For the same compound, the z-score in test [8] is 0.602 (inactive); in test [9] it was 0.437; in test [13], -0.0897; in [14], -5.51 (inactive); in [15] it was -0.138 (inactive); in [16] it was 0.142 (inactive). Besides, the composite z-score is -0.0436 (inactive) in test [4], 0.133 in test [10], 0.382 (inactive) in test [11] and 0.798 in test [12].
Turning to `COc1ccc(C#Cc2ccc3c(c2)[C@]2(C(=O)N3)[C@H](c3ccc(O)cc3)N3[C@H](c4ccccc4)[C@H](c4ccccc4)OC(=O)[C@H]3[C@@H]2C(=O)Nc2nc3ccccc3s2)cc1`, the z-score was -1.11 in test [1]; -0.155 (inactive) in test [2]; 0.415 (inactive) in test [3]; 1.21 (inactive) in [5]; 1.2 (inactive) in test [6]; 0.198 (inactive) in test [7]. In addition, the z-score in [8] was 0.0227 (inactive); in [9], 1.07; in test [13], -1.31; in [14], -0.76 (inactive); in [15], 0.372 (inactive); in test [16] it was 0.669 (inactive). Besides, the composite z-score was -15.8 (active) in [4], 0.289 in test [10], -0.52 (inactive) in test [11] and 0.77 in [12].
With `CC(C)(C)OC(=O)CC[C@@]1(C(=O)NCC(O)CO)N=C(c2ccc(OCCCO)cc2)O[C@@H]1c1ccccc1CN=[N+]=[N-]` (some centres undefined), the z-score was 0.507 in [1]; -0.215 (inactive) in test [2]; -0.0579 (inactive) in test [3]; 0.869 (inactive) in test [5]; -0.181 (inactive) in test [6]; 0.642 (inactive) in test [7]. Moreover, the z-score is -0.154 (inactive) in test [8]; 0.126 in test [9]; -0.711 in [13]; -5.44 (inactive) in [14]; 0.436 (inactive) in test [15]; 0.71 (inactive) in test [16]. Moreover, the composite z-score in test [4] is 0.345 (inactive); in [10] it was 0.153; in [11], -0.246 (inactive); in test [12] it was 0.57.
On to `CCC1=C2CN(Cc3ccccc3)[C@@H](C(=O)Cc3ccccc3)C2C=CCC1` (some centres undefined), for which the z-score is 0.999 in test [1]; -3.13 (inactive) in test [2]; -0.192 (inactive) in [3]; -1.61 (inactive) in [5]; 0.129 (inactive) in test [6]; 0.941 (inactive) in test [7]. The z-score in test [8] was -0.0333 (inactive); in [9], -0.0509; in test [13], -1.75; in [14], -4.07 (inactive); in test [15] it was 0.313 (inactive); in [16], -0.119 (inactive). The composite z-score in [4] was -3.14 (inactive); in test [10], 0.0554; in test [11], 0.932 (inactive); in test [12], 0.758.
Turning to `C#CCN([C@@H](Cc1ccccc1)C(=O)OC)[C@@H](/C=C/C1CC1)[C@H](O)Cc1ccccc1`, the z-score in test [1] was 0.454; in [2] it was -0.0746 (inactive); in [3] it was 1.4 (inactive); in test [5], -0.189 (inactive); in test [6] it was 0.0421 (inactive); in test [7] it was -0.622 (inactive). Besides, the z-score in test [8] was 0.03 (inactive); in [9], 0.659; in test [13] it was -1.12; in [14] it was -6.42 (inactive); in test [15], -0.121 (inactive); in test [16] it was 0.134 (inactive). Also, the composite z-score is -0.371 (inactive) in [4], -0.175 in test [10], -0.0272 (inactive) in [11] and -0.194 in test [12].
Take `N#Cc1ccc(NN2C(C(O)c3ccc(Br)cc3)C=CC3C(=O)N(c4ccccc4)C(=O)C32)cc1` (centres undefined): the z-score in test [1] is -1.3; in test [2], -3.42 (inactive); in test [3], -0.299 (inactive); in test [5], 0.819 (inactive); in test [6], -1.85 (inactive); in [7], 0.527 (inactive). The z-score was 0.656 (inactive) in test [8]; -0.0706 in test [9]; 0.401 in test [13]; -3.13 (inactive) in test [14]; 0.0643 (inactive) in [15]; 0.0338 (inactive) in test [16]. The composite z-score in test [4] was -1.03 (inactive); in test [10] it was 0.179; in test [11], 1.13 (inactive); in [12], 0.529.
For `COC(=O)[C@@]1(Cc2ccc(OC)cc2)[C@H]2c3cc(C(=O)N(C)C)n(Cc4ccc(OC(F)(F)F)cc4)c3C[C@H]2CN1C(=O)c1ccccc1`, the z-score is -0.409 in test [1]; 0.633 (inactive) in [2]; -6.89 (inactive) in test [3]; 0.619 (inactive) in test [5]; 1.63 (inactive) in test [6]; -0.728 (inactive) in test [7]. Moreover, the z-score is -0.804 (inactive) in [8]; -3.56 in test [9]; -1.42 in test [13]; -5.65 (inactive) in test [14]; 0.154 (inactive) in test [15]; -0.666 (inactive) in [16]. Further, the composite z-score in test [4] was 0.546 (inactive); in [10], 0.422; in test [11] it was -0.202 (inactive); in test [12], 0.112.
